Results on 84 molecules are retold here after PubChem BioAssay AID504652 (National Center for Advancing Translational Sciences (NCATS), 2011).

“And” between values parts separate entries of the source, which are not always exact repeats. Identical values can stand only once. About 11,000 (3.1%) of roughly 360,000 compounds were called active. Cut-off read from the data, not from the text of the source: active = activity change below about -30%; inactive = the rest. The list comes from a sample in which actives are over-represented; it also holds similar structures and randomly drawn compounds.
% is set by controls: 0 for no effect and ±100 for the full control effect.

Sequence of D(1A) dopamine receptor (Homo sapiens) (P21728 whole entry, looked up): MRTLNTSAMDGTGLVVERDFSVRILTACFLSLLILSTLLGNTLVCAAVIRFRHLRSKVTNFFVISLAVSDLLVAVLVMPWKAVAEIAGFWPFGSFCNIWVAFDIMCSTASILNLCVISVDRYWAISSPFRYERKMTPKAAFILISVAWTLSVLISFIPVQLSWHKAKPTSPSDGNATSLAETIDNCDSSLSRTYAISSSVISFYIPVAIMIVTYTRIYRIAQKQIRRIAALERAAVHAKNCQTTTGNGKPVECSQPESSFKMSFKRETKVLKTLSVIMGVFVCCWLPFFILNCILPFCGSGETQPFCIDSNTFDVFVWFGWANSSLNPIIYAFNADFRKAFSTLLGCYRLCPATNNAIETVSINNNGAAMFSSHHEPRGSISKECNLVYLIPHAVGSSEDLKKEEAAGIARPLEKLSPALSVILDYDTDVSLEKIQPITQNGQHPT

This assay concerns the target D(1A) dopamine receptor (Homo sapiens) (UniProt P21728). Nature of the assay: Antagonist of Human D 1 Dopamine Receptor: qHTS. The conditions noted are these: HEK293 TREx D1 cells, calcium flux, dopamine EC80; at 10 µM; hits give low values. An outline of the steps: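 Tetracycline-induced HEK293 T-REx cells with force-coupled D1 receptor were loaded with a no-wash calcium dye. Compound was added after a 10 s baseline and read kinetically for 180 s; EC80 dopamine was then added and calcium flux followed another 180 s.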
Background: In qHTS, concentration-response curves come from the screen itself.
For the molecule `Cc1cc(OCC(=O)Nc2ncn[nH]2)c(C)c(C)c1Br`, the activity change, negative = inhibition was 3.31% (inactive).

As for `CC(C)c1ccc(NS(=O)(=O)c2ccc3[nH]cc(C(=O)NC4CCCC4)c(=O)c3c2)cc1`, the activity change, negative = inhibition was 19.6% (inactive).

For the molecule `CSCCC(NC(=O)c1ccccc1)C(=O)N1CCCCCCC1` (centres undefined), the activity change, negative = inhibition is -32.7% (active).

As for `CCc1cccc(NC(=O)CSc2nccn2C)c1`, the activity change, negative = inhibition is 6.16% (inactive).

Turning to `Cc1ccc(CCNC(=O)c2ccc3c(c2)N(Cc2cc(C)ccc2C)C(=O)c2ccccc2S3=O)cc1` (centres undefined), the activity change, negative = inhibition was -1.98% (inactive).

In the case of `CCC(C(=O)Nc1cccc(Cl)c1C)n1nc(-c2ccc(C)cc2)ccc1=O` (centres undefined), the activity change, negative = inhibition is 6.67% (inactive).

With `CCOC(=O)c1cccc(NS(=O)(=O)c2cn(C)c(C)n2)c1`, the activity change, negative = inhibition is 0.648% (inactive).

As to `CC(C)Cn1c(=O)c2ccccc2n2c(CCC(=O)N3CCN(c4cccc(Cl)c4)CC3)nnc12`, the activity change, negative = inhibition was -9.12% (inactive).

`O=S(=O)(NCC1CC1)c1ccc(F)c(Cl)c1`: the activity change, negative = inhibition is -3.94% (inactive).

Take `COc1ccc(-c2cn3c(n2)sc2cc(C(=O)Nc4ccc(F)cc4)ccc23)cc1`: the activity change, negative = inhibition was -1.55% (inactive).

As to `COc1ccc(OC)c(NC(=O)CSC2=Nc3ccccc3C3=NC(CC(=O)NCc4ccc(F)cc4)C(=O)N23)c1` (centres undefined), the activity change, negative = inhibition was 2.28% (inactive).

Consider `Cc1cccc(C(CC(=O)NCC2(c3ccccc3)CCCC2)c2ccccc2)c1O` (centres undefined), for which the activity change, negative = inhibition was -31% (active).

`CCOC(=O)c1ccc2[nH]c3c(c2c1)CCCC3NC=O` (centres undefined): the activity change, negative = inhibition was -2.15% (inactive).

For `CCn1c(CSc2ncccn2)nnc1SCC(=O)N1c2ccccc2CC1C` (centres undefined), the activity change, negative = inhibition was -3.34% (inactive).

Take `CCc1ccc(NC(=O)c2cc3c(=O)n(Cc4cccnc4)ccc3nc2C)cc1`: the activity change, negative = inhibition is -4.72% (inactive).

Take `O=C(c1ccc(Cl)cc1)n1nc(-c2cccnc2)nc1NCc1ccc(F)cc1`: the activity change, negative = inhibition was -16.2% (inactive).

Take `Cn1c(SCC(=O)N2CCCCC2)nc2c(c1=O)SCC2`: the activity change, negative = inhibition is -2.45% (inactive).

As for `CCc1ccc(S(=O)(=O)c2nnn3c2nc(NCc2ccccc2OC)c2cc(Cl)ccc23)cc1`, the activity change, negative = inhibition was 2.93% (inactive).

With `COc1ccccc1CN(C)C(=O)c1cc2ccccc2o1`, the activity change, negative = inhibition is -35.2% (active).

Consider `O=C(C1CCCN(S(=O)(=O)c2cccc3nonc23)C1)N1CCN(c2ccccc2F)CC1` (centres undefined), for which the activity change, negative = inhibition is 10.7% (inactive).

With `CC(=O)c1cc(NC(=O)c2ccccc2)c(=O)oc1/C=C/N(C)C`, the activity change, negative = inhibition is 0.591% (inactive).

Turning to `CC(=O)N1CCc2cc(Br)cc(S(=O)(=O)CCC(=O)NCCc3ccc(Cl)cc3)c21`, the activity change, negative = inhibition is -8.71% (inactive).

For the molecule `CC1=NNC(=O)C1CCC(=O)N/N=C\c1ccc(Cl)c(Cl)c1` (centres undefined), the activity change, negative = inhibition was 6.69% (inactive).

In the case of `Cc1ccc(Cl)cc1NC(=O)/C(C#N)=C\c1cn(Cc2ccc(F)cc2)c2ccccc12`, the activity change, negative = inhibition is -3.88% (inactive).

As for `CCc1cccc(NC(=O)CN(C)S(=O)(=O)c2ccc3[nH]c4c(c3c2)CCCC4)c1`, the activity change, negative = inhibition is -15.3% (inactive).

Turning to `CC1CC1C(=O)OCC(=O)c1c(N)n(C)c(=O)n(C)c1=O` (centres undefined), the activity change, negative = inhibition is 5.53% (inactive).

With `COC(=O)c1ccccc1NC(=O)c1cnn(-c2ccc(F)cc2)c1-n1cccc1`, the activity change, negative = inhibition was 15% (inactive).

For `CCN(c1ccccc1)S(=O)(=O)c1cccc(C(=O)NCc2ccccc2CN2CCOCC2)c1`, the activity change, negative = inhibition was -31.4% (active).

`COc1ccc(Cl)cc1NC(=O)CCn1c(=O)c2cccn2c2ccccc21`: the activity change, negative = inhibition is -35% (active).

`COc1ccc(CNC(=O)c2ccc3c(O)c(S(=O)(=O)c4ccccc4)c(=O)[nH]c3c2)cc1`: the activity change, negative = inhibition is 5.97% (inactive).

On to `CCc1ccccc1NC(=O)N1CCN(C(=O)c2nsc3ccccc23)CC1`, for which the activity change, negative = inhibition was 5.59% (inactive).

In the case of `CC1=NN(C(=O)CCCc2ccccc2)C(O)(C(F)(F)F)C1` (centres undefined), the activity change, negative = inhibition is -32.5% (active).

Take `COc1ccc(NC(=O)c2ccc3nc(C(C)C)oc3c2)cc1OC`: the activity change, negative = inhibition is 13.3% (inactive).

Regarding `CC(C)NC(=O)C1CCC(Cn2c(=O)c3sccc3n(Cc3ccc(F)cc3)c2=O)CC1` (centres undefined), the activity change, negative = inhibition was 0.886% (inactive).

For the molecule `Cc1cccc(CSc2nnc(C)c(=O)n2N)c1`, the activity change, negative = inhibition is -16.8% (inactive).

On to `CCN(CC(=O)NCc1cccs1)C(=O)c1ccc(OC)c(S(=O)(=O)N2CCOCC2)c1`, for which the activity change, negative = inhibition is 2.75% (inactive).

Take `O=S(=O)(c1cccc(Cn2nnc(-c3ccc(F)cc3)n2)c1)N1CCOCC1`: the activity change, negative = inhibition is -46.2% (active).

`O=C(CSc1ncc(-c2ccccc2)[nH]1)Nc1ccc(F)cc1F`: the activity change, negative = inhibition was -8.22% (inactive).

For the molecule `COc1ccc(C)cc1NC(=O)CSc1ccc(Cl)cc1`, the activity change, negative = inhibition was 3.7% (inactive).

As to `CCN(CC)c1cc(NC2CCCCC2)c2c3c(onc13)-c1ccccc1C2=O`, the activity change, negative = inhibition is 8.94% (inactive).

Consider `CC(C)n1ncc2c(C(=O)NCc3ccccc3CN(C)C)cc(C3CC3)nc21`, for which the activity change, negative = inhibition is -37.6% (active).

For the molecule `COc1ccc(N2CCN(C3=NS(=O)(=O)C(c4cccc(Br)c4)=C3C)CC2)cc1`, the activity change, negative = inhibition was -8.66% (inactive).

For `O=C(COC(=O)Cc1c[nH]c2ccccc12)NCCc1ccccc1`, the activity change, negative = inhibition was -2.05% (inactive).

For `COC(=O)CN1C(=O)CSc2ccc(S(=O)(=O)Nc3cc(C)ccc3C)cc21`, the activity change, negative = inhibition is 7.51% (inactive).

On to `O=C(Cn1[nH]c(=O)c2ccccc2c1=O)Nc1cccc(-c2nnc3n2CCCCC3)c1`, for which the activity change, negative = inhibition is -31.5% (active).

Regarding `CN(C(=O)c1ccc2c(c1)N(Cc1cccc(Cl)c1)C(=O)c1ccccc1S2=O)C1CCCCC1` (centres undefined), the activity change, negative = inhibition was 2.7% (inactive).

As for `O=C(O)c1cc(S(=O)(=O)N(Cc2ccccc2)c2cccc(C(F)(F)F)c2)ccc1Cl`, the activity change, negative = inhibition was 3.45% (inactive).

On to `O=C(c1ccc2c(c1)N(Cc1ccc(Cl)cc1)C(=O)c1ccccc1S2(=O)=O)N1CCCCC1`, for which the activity change, negative = inhibition was 5.67% (inactive).

In the case of `O=C(NCc1ccco1)c1nc2ncccn2n1`, the activity change, negative = inhibition was 8.67% (inactive).

Regarding `COc1cc(OC)c(N2CC(C(=O)Nc3cc(Cl)ccc3N3CCOCC3)CC2=O)cc1Cl` (centres undefined), the activity change, negative = inhibition was -18.4% (inactive).

With `CN(C(=O)COc1ncnc2c1cnn2-c1ccccc1)C1CCCCC1`, the activity change, negative = inhibition is 2.82% (inactive).

As to `CCN(CCn1cccn1)Cc1cn[nH]c1-c1ccc(OC)cc1F`, the activity change, negative = inhibition was 0.481% (inactive).

`Cc1ccccc1CN1C(=O)c2ccccc2Sc2ccc(C(=O)NCCCN3CCOCC3)cc21`: the activity change, negative = inhibition was -9.56% (inactive) and -12% (inactive).

Regarding `O=C(c1ccc(Br)cc1)N(Cc1cccs1)c1ccc(F)cc1`, the activity change, negative = inhibition was -5.47% (inactive).

Consider `Cc1nn(C)c(C)c1NS(=O)(=O)c1ccc(OC(F)(F)F)cc1`, for which the activity change, negative = inhibition is -90.7% (active).

As to `COc1ccc(NS(=O)(=O)c2ccc(NC(=S)NC(=O)CC(C)C)cc2)cc1`, the activity change, negative = inhibition is -6.91% (inactive).

Take `COc1ccc(CNC(=O)COc2ccccc2C(=O)c2cnn(-c3ccccc3)c2)cc1OC`: the activity change, negative = inhibition is -32.7% (active).

Regarding `CCOc1ccc(N(CC(=O)NCCOc2ccccc2OC)S(=O)(=O)c2ccccc2)cc1`, the activity change, negative = inhibition is -9.44% (inactive).

For `Cc1ccc(NC(=O)CCNC(=O)c2ccc([N+](=O)[O-])cc2)cc1S(=O)(=O)N1CCOCC1`, the activity change, negative = inhibition is 4.33% (inactive).

Regarding `Cc1ccc(Nc2c3c(nc4ccccc24)CCC3)cc1`, the activity change, negative = inhibition was -39.1% (active).

Regarding `Cc1ccc(S(=O)(=O)N2CCC(C(=O)Nc3cc(C)ccc3C)CC2)cc1`, the activity change, negative = inhibition is 7.91% (inactive).

For `Fc1ccc(CNc2nc3ccccc3n3nnnc23)cc1`, the activity change, negative = inhibition is -50.2% (active).

Take `CCOC(=O)N1CCN(CC(=O)Nc2ccc(F)cc2)CC1`: the activity change, negative = inhibition was 4.05% (inactive).

As to `COc1ccccc1Nc1nc(N)nc(N)c1S(=O)(=O)c1ccccc1`, the activity change, negative = inhibition was 3.62% (inactive).

For `CC(=O)c1ccc(NC(=O)CCc2nc(-c3ccc(C)cc3)no2)cc1`, the activity change, negative = inhibition is 6.08% (inactive).

Regarding `COc1ccc(-n2c(SCC(N)=O)nc3c(oc4ccccc43)c2=O)cc1`, the activity change, negative = inhibition is 10.8% (inactive).

For the molecule `O=C(OCCN=C1NS(=O)(=O)c2ccccc21)c1cccc([N+](=O)[O-])c1`, the activity change, negative = inhibition is -6.81% (inactive).

Turning to `Cc1cc(C(=O)N/N=C/c2ccc(O)c([N+](=O)[O-])c2)c(C)n1-c1ccc(F)cc1`, the activity change, negative = inhibition was -30% (active).

For `COc1ccc(F)cc1S(=O)(=O)N1CCCCC1`, the activity change, negative = inhibition is 1.35% (inactive).

As to `Cc1ccccc1CSc1nc(-c2ccccc2)nc2c1Cc1c(CO)cnc(C)c1O2`, the activity change, negative = inhibition was -5.66% (inactive).

On to `CCCC(=O)Nc1cc(C(=O)NCc2ccc(OC)cc2)ccc1S(=O)(=O)c1ccc(Cl)cc1`, for which the activity change, negative = inhibition was 3.26% (inactive).

`O=C(NCCCN1CCOCC1)c1cc(-c2ccc(Cl)cc2)on1`: the activity change, negative = inhibition was 7.89% (inactive).

Regarding `COc1ccc(N2CCN(Cc3nc4c(c(=O)[nH]c(=O)n4C)n3Cc3ccc(Cl)cc3)CC2)cc1`, the activity change, negative = inhibition was -1.05% (inactive).

Turning to `COc1ccc(-c2nc3nc(C)cc(C)n3c2Nc2c(C)cccc2C)cc1`, the activity change, negative = inhibition is 4.35% (inactive).

Turning to `COc1ccc(C2=NOC(Cn3nc(C(=O)NCc4ccc5c(c4)OCO5)cc3-c3ccccc3)C2)cc1` (centres undefined), the activity change, negative = inhibition was -33.6% (active).

As for `O=[N+]([O-])c1ccccc1OCCCCN1CCCCC1`, the activity change, negative = inhibition is -54.3% (active).

For the molecule `COC(=O)c1ccc(NC(=O)c2cccc3c2C(=O)N(C2CCCCC2)C3)cc1`, the activity change, negative = inhibition is -12% (inactive).

In the case of `Cc1nc(NNC(=O)c2ccccc2)cc(-c2ccccc2)n1`, the activity change, negative = inhibition is -10.3% (inactive).

Turning to `CNc1ccc(NC(C)=O)cc1[N+](=O)[O-]`, the activity change, negative = inhibition was -1.26% (inactive).

Regarding `COc1ccc(NC(=O)NCc2ccc3c(c2)OCO3)c(OC)c1`, the activity change, negative = inhibition is 2.8% (inactive).

On to `O=[S+]([O-])(c1ccc2c(c1)OCCO2)N1CCN([S+](=O)([O-])c2c(Cl)cc(Cl)cc2Br)CC1`, for which the activity change, negative = inhibition was -16.4% (inactive).

With `O=C1CCc2cc(S(=O)(=O)Nc3ccc(C(F)(F)F)cc3)cc3c2N1CC3`, the activity change, negative = inhibition is -8.34% (inactive).

`COc1ccccc1CNC(=O)COC(=O)c1sc(C)nc1C`: the activity change, negative = inhibition is -37.9% (active).

`CCOC(=O)C1CCN(c2csc3ccc(C)cc3c2=O)CC1`: the activity change, negative = inhibition is 6.24% (inactive).
